High-throughput results (PubChem)
The list is not random: actives were taken first. Their share in the collection is about 1.1%.
IP6K1 inhibitor: IP6K1 kinase inhibition; IP6K1 kinase, ADP-Glo luminescence, 2 h; hits give low values; activity change, % (series mostly up to about 58 µM); 0.81% of 140,000 active; AID 1645851; in the data active = activity change below about -25%
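ADP-Glo luminescence measures ADP made by human IP6K1 during a 2 h RT reaction with ATP/IP6 (mix at 1.3 mM/130 uM); top library doses 57.5 and 19.1 uM final.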
GPT2 inhibitor: GPT2 alanine aminotransferase inhibition; Q8TD30; Recombinant GPT2, coupled pyruvate oxidase/HRP Amplex Red fluorescence; Potency, µM (doses to about 57.7 µM), without a hit: top-dose activity change, negative = inhibition, usual class: inhibitors; 0.25% of 100,000 active; note: potency is the fitted concentration of half-maximal effect; nearly all actives have a fitted effect of over 60% in size
Target sequence (Q8TD30 whole entry, looked up): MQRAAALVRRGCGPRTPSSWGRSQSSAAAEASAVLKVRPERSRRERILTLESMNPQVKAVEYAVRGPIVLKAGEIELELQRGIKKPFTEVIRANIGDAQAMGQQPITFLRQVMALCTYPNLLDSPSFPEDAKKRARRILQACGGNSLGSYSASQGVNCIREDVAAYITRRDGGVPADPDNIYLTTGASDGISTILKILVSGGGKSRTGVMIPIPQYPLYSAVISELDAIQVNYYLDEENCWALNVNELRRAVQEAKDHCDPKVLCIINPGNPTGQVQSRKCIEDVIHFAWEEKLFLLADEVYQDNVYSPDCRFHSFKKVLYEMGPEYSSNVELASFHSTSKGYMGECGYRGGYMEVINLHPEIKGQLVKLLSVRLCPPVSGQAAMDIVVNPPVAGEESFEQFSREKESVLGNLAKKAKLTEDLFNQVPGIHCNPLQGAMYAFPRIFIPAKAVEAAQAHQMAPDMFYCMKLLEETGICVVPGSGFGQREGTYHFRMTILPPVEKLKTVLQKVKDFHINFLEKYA
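Fluorescence of coupled pyruvate oxidase/HRP/Amplex Red system (50uM Amplex, 30 min, dark) reports pyruvate formed by GPT2. Enzyme reaction: 10ng/uL GPT2, 2mM L-alanine, 250uM a-KG, 30 min room temperature, pH 7.5; 50uM AOA control.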
SNCA expr inh: SNCA gene expression inhibition. HEK-293 SNCA-luciferase knock-in, luminescence, 24 h. Potency, µM (highest dose often 57.2 µM), for inactives: at the top dose activity change, negative = inhibition, actives largely listed as inhibitors. 0.17% of 140,000 active. AID 1671194;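 note: potency is the fitted concentration of half-maximal effect; plate controls were DMSO cells for no effect and cell-free wells for full effect; nearly all actives have a fitted effect of over 45% in size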
HEK293 viab: counter-screen for SNCA expression inhibitors: cell viability. Potency, µM (titrated, usually from 57.1 µM), for inactives: at the highest dose activity change, negative = cytotoxicity, most hits filed as cytotoxic. 0.12% of 150,000 active. AID 1671193. HEK-293-SNCA-luc viability, GF-AFC fluorescence, 24 h;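 note: potency is the fitted concentration of half-maximal effect; 0% = DMSO-treated cells and -100% = medium-only wells without cells; nearly all actives have a fitted effect of over 30% in size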
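Cytotoxicity counterscreen: after 24 h compound treatment of genome-edited SNCA-luciferase HEK-293 cells, live-cell protease substrate GF-AFC read by fluorescence after 30 min; activity scaled between DMSO (0%) and medium-only (-100%), curves Hill-fitted.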
* marks the source's active call; other numbers are inactive results; ! = repeats disagree; [ ] = another dose, or the depositor's remark. Unless noted, calls come from the whole dose curve; as a rule, active = well fitted curve in the direction sought with a large enough effect; inconclusive = small, poorly fitted or top-dose-only effect, or another doubt; inactive = no such curve, though single readings can be large; an effect the other way counts as inactive or inconclusive. Unless noted, % is set by controls: 0 for no effect and ±100 for the full control effect.

Results for CCN(CC)Cc1c(NC(=O)c2ccc(OC)cc2)sc2c1CCCC2 ?
IP6K1 inhibitor: -3; SNCA expr inh: 42%; HEK293 viab: -21%

How did Cc1ccc([S+](=O)([O-])NC2CCN(Cc3cccc(-c4ccc(F)c(F)c4)c3)CC2)cc1 do in these assays?
IP6K1 inhibitor: 1; GPT2 inhibitor: inconclusive; SNCA expr inh: -37%; HEK293 viab: -27%

How did CC(C)=CCCC1(C)/C=C/C(OC(=O)C=C(C)C)C(C)(O)/C=C/C(=O)/C(CO)=C\C1 (stereo unspecified) do in these assays?
IP6K1 inhibitor: 2; GPT2 inhibitor: -10%[27.3 µM]; HEK293 viab: 13µM*

What do the screens show for `O=C(NCCc1ccccc1F)c1cn2cc(-c3ccc(C(F)(F)F)cc3)sc2n1`?
IP6K1 inhibitor: 8; GPT2 inhibitor: inactive; SNCA expr inh: -2%; HEK293 viab: -7%

Results for Cn1c(C(=O)Nc2ccc(N3CCOCC3)cc2)cc2c1CCN(Cc1ccccc1)C2 ?
IP6K1 inhibitor: -8; GPT2 inhibitor: 22µM*; SNCA expr inh: 78%; HEK293 viab: -14%

Results for O=C(c1ccc(Cl)cc1)N(Cc1ccco1)Cc1ccco1 ?
IP6K1 inhibitor: 9; SNCA expr inh: 13%; HEK293 viab: 0%

How did O=C(C1CCCCc2nnc(-c3ccccc3)n21)N1CCCC1 (stereo unspecified) do in these assays?
IP6K1 inhibitor: 10; GPT2 inhibitor: 1%; SNCA expr inh: 19%; HEK293 viab: -9%

How did Cn1cccc1-c1noc(C2CCN(C(=O)c3cccc(C#N)c3)C2)n1 (stereo unspecified) do in these assays?
IP6K1 inhibitor: 6; GPT2 inhibitor: inactive; SNCA expr inh: -20%; HEK293 viab: -8%

How did COc1ccc(-c2nn(-c3cc(C)ccc3C)c(OC(C)=O)c2-c2ccc(NC(C)=O)cc2)c(OC)c1 do in these assays?
IP6K1 inhibitor: -8; GPT2 inhibitor: 2.8µM*; SNCA expr inh: 7%; HEK293 viab: 2%

What do the screens show for `Cc1nn(-c2ccccc2)c2c1C(C)N(C1CCN(C(=O)Cc3ccc(F)cc3)CC1)C2=O` (stereo unspecified)?
IP6K1 inhibitor: -17

How did CNc1nc2c(s1)C(c1cccc(F)c1)CC(=O)N2 (stereo unspecified) do in these assays?
IP6K1 inhibitor: -67*; GPT2 inhibitor: inconclusive; SNCA expr inh: inconclusive; HEK293 viab: -12%

Results for O=[S+]([O-])(c1ccccc1)N1CC2(COCCN(c3nccc(C(F)(F)F)n3)C2)C1 ?
IP6K1 inhibitor: 5; GPT2 inhibitor: inconclusive; SNCA expr inh: 32%[87.6 µM]; HEK293 viab: -1%[87.6 µM]

Results for O=c1cc(N2CCOCC2)nc2c3ccccc3ccn12 ?
IP6K1 inhibitor: -10; GPT2 inhibitor: 4%; HEK293 viab: -8%

What do the screens show for `CCN(CC)C(=O)/C(C#N)=C/c1cc(O)c(O)c([N+](=O)[O-])c1`?
IP6K1 inhibitor: -23; GPT2 inhibitor: 8.9µM*; SNCA expr inh: -18%[25.6 µM]; HEK293 viab: -13%[23.9 µM]

What do the screens show for `CCS(=O)(=O)Nc1ccc2[nH]c(O)c(C(=Nc3ccc(CN4CCCCC4)cc3)c3ccccc3)c2c1`?
GPT2 inhibitor: -20%; SNCA expr inh: 1.2µM*; HEK293 viab: inconclusive

What do the screens show for `CC(C)[C@H](CO)Nc1nc(Nc2cccc(Cl)c2)c2ncn(C(C)C)c2n1`?
GPT2 inhibitor: -6%; SNCA expr inh: 5%; HEK293 viab: 24µM*

Results for O=C(CCCN1CCN(c2ccc(F)cc2)CC1)NC1c2ccccc2CSc2ccccc21 (stereo unspecified) ?
IP6K1 inhibitor: 28; GPT2 inhibitor: 1.2µM*; SNCA expr inh: 22%; HEK293 viab: -3%

How did CNc1nc2c(s1)C(c1ccc(F)c(F)c1)CC(=O)N2 (stereo unspecified) do in these assays?
IP6K1 inhibitor: -37*; GPT2 inhibitor: inconclusive; SNCA expr inh: 17%; HEK293 viab: 10%

What do the screens show for `O=C(CCc1c[nH]c2ccccc12)N1CCC(N2CC3CC(C2)[C@H]2CCCC(=O)N2C3)CC1` (stereo partly specified)?
IP6K1 inhibitor: 34; GPT2 inhibitor: 4%; SNCA expr inh: 1%; HEK293 viab: 2%

How did CC(C)c1ccc(CC(=O)N2CCCc3ncc(C(=O)Nc4cccnc4)cc32)cc1 do in these assays?
IP6K1 inhibitor: -22; GPT2 inhibitor: inactive; SNCA expr inh: 1µM*; HEK293 viab: inconclusive

Results for O=C(/C=C/c1ccc(O)cc1)OC[C@H]1O[C@@H](O/C(=C\c2ccccc2)C(=O)O)[C@H](O)[C@@H](O)[C@@H]1O ?
IP6K1 inhibitor: 1; GPT2 inhibitor: inactive; HEK293 viab: -5%[23.9 µM]

How did O=C(c1cccc(Cl)c1)N1CCCC1C(=O)N1CCCC1c1nc2ccncc2[nH]1 (stereo unspecified) do in these assays?
IP6K1 inhibitor: 14; GPT2 inhibitor: -2%; SNCA expr inh: -3%; HEK293 viab: 8%
